Measurements taken from PubChem BioAssay (NCATS).
Records with an inconclusive call do not appear. Calls of active or inactive are those of the source. Calls come from the whole dose curve; as a rule, active = well fitted cell-killing curve with a large enough effect; inconclusive = small, poorly fitted or top-dose-only effect, or effect the other way; inactive = flat fitted curve, though single readings scatter.

What was measured:
Experiment in all cases: Primary qHTS to identify gynecologic anti-cancer compounds using libraries of approved drugs and bioactive compounds (AID 1345084); note: nearly all actives have a fitted effect of over 55% in size
CAOV3 = conditions: Gynecologic cancer cell panel viability, ATPlite luminescence, 48 h; series mostly up to 57.5 µM
Summary of the method: (§1)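 Cytotoxicity screen measuring ATP content by luciferase luminescence. Each compound is applied at five concentrations for 48 h at 37 C with 5% CO2.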

CASKI = conditions: Gynecologic cancer cell panel viability, ATPlite luminescence, 48 h; series mostly up to 57.5 µM
Summary of the method: as §1

Es-2 = conditions: Gynecologic cancer cell panel viability, ATPlite luminescence, 48 h; series mostly up to 57.5 µM
Summary of the method: as §1

HeLa = conditions: Gynecologic cancer cell panel viability, ATPlite luminescence, 48 h; series mostly up to 57.5 µM
Summary of the method: as §1

Hek293T = conditions: Gynecologic cancer cell panel viability, ATPlite luminescence, 48 h, control line for the selectivity index; series mostly up to 57.5 µM
Summary of the method: as §1

JEG-3 = conditions: Gynecologic cancer cell panel viability, ATPlite luminescence, 48 h; series mostly up to 57.5 µM
Summary of the method: as §1

OV90 = conditions: Gynecologic cancer cell panel viability, ATPlite luminescence, 48 h; series mostly up to 57.5 µM
Summary of the method: as §1

PA-1 = conditions: Gynecologic cancer cell panel viability, ATPlite luminescence, 48 h; series mostly up to 57.5 µM
Summary of the method: as §1

SKOV3 = conditions: Gynecologic cancer cell panel viability, ATPlite luminescence, 48 h; series mostly up to 57.5 µM
Summary of the method: as §1

Tov-21-G = conditions: Gynecologic cancer cell panel viability, ATPlite luminescence, 48 h; series mostly up to 57.5 µM
Summary of the method: as §1

Tov112D = conditions: Gynecologic cancer cell panel viability, ATPlite luminescence, 48 h; series mostly up to 57.5 µM
Summary of the method: as §1
% is set by controls: 0 for no effect and ±100 for the full control effect.

C=C(C)[C@H]1C[C@@H](O)C(=C)CC[C@@H](O)C(=C)[C@@H](O)C1
inactive: Potency (CAOV3) | Potency (CASKI) | Potency (Es-2) | Potency (HeLa) | Potency (Hek293T) | Potency (JEG-3) | Potency (OV90) | Potency (PA-1) | Potency (SKOV3) | Potency (Tov-21-G) | Potency (Tov112D)

C[C@@H]1O[C@@H](O[C@H]2[C@H](O[C@H]3CO[C@@H](O[C@H]4CC[C@@]5(C)C(CC[C@]6(C)C5CC[C@]57OC[C@@]8(CC[C@](C)(CO)CC85)[C@H](O)C[C@]76C)C4(C)C)[C@H](O[C@@H]4O[C@H](CO)[C@@H](O)[C@H](O)[C@H]4O)[C@H]3O)O[C@H](CO)[C@@H](O)[C@@H]2O)[C@H](O)[C@H](O)[C@H]1O (stereo not given in full)
inactive: activity change, negative = cytotoxicity (CAOV3) -8.26% [at 11.6 µM] | activity change, negative = cytotoxicity (CASKI) -2.01% [at 11.6 µM] | activity change, negative = cytotoxicity (Es-2) -8.3% [at 11.6 µM] | activity change, negative = cytotoxicity (HeLa) 0% [at 11.6 µM] | activity change, negative = cytotoxicity (Hek293T) 0.0587% [at 11.6 µM] | activity change, negative = cytotoxicity (JEG-3) -0.317% [at 11.6 µM] | activity change, negative = cytotoxicity (OV90) 0.0764% [at 11.6 µM] | activity change, negative = cytotoxicity (PA-1) 4.72% [at 11.6 µM] | activity change, negative = cytotoxicity (SKOV3) 20.5% [at 11.6 µM] | activity change, negative = cytotoxicity (Tov-21-G) -1.65% [at 11.6 µM] | activity change, negative = cytotoxicity (Tov112D) -8.07% [at 11.6 µM]

CCCC1=CC2=C(CO1)C(=O)C(C)(OC(=O)c1c(C)cc(OC)cc1O)C(O)C2 (stereo not given)
inactive: Potency (CAOV3) | Potency (CASKI) | Potency (Es-2) | Potency (HeLa) | Potency (Hek293T) | Potency (JEG-3) | Potency (OV90) | Potency (PA-1) | Potency (SKOV3) | Potency (Tov-21-G) | Potency (Tov112D)

CC1(C)CC[C@]2(C(=O)O[C@@H]3O[C@H](CO)[C@@H](O)[C@H](O)[C@H]3O)CC[C@]3(C)C(=CCC4[C@@]5(C)C[C@@H](O)[C@H](O)C(CO)(CO)C5CC[C@]43C)C2[C@@H]1O (stereo not given in full)
inactive: Potency (CAOV3) | Potency (CASKI) | Potency (Es-2) | Potency (HeLa) | Potency (Hek293T) | Potency (JEG-3) | Potency (OV90) | Potency (PA-1) | Potency (SKOV3) | Potency (Tov-21-G) | Potency (Tov112D)

CC(=O)O[C@@H]1C[C@@]23C[C@@]24CC[C@H](OC2OC[C@@H](O)[C@H](O)[C@H]2O)C(C)(C)[C@@H]4CC[C@H]3[C@]2(C)CC3OC4(C[C@@H](C)C3[C@@]12C)OCC1(C)OC14 (stereo not given in full)
inactive: Potency (CAOV3) | Potency (CASKI) | Potency (Es-2) | Potency (HeLa) | Potency (Hek293T) | Potency (JEG-3) | Potency (OV90) | Potency (PA-1) | Potency (SKOV3) | Potency (Tov-21-G) | Potency (Tov112D)

COc1c(C)c2c(c(O)c1C/C=C(\C)CC/C=C(\C)CCC(=O)O)C(=O)OC2
inactive: Potency (CAOV3) | Potency (CASKI) | Potency (Es-2) | Potency (HeLa) | Potency (Hek293T) | Potency (JEG-3) | Potency (OV90) | Potency (PA-1) | Potency (SKOV3) | Potency (Tov-21-G) | Potency (Tov112D)

C=C1C[C@]23C[C@H]1CC[C@H]2[C@@]12C=C[C@H](O)[C@@](C)(C(=O)O1)[C@H]2[C@@H]3C(=O)O
inactive: Potency (CAOV3) | Potency (CASKI) | Potency (Es-2) | Potency (HeLa) | Potency (Hek293T) | Potency (JEG-3) | Potency (OV90) | Potency (PA-1) | Potency (SKOV3) | Potency (Tov-21-G) | Potency (Tov112D)

C[C@@H]1C/C=C/C=C\C=C\C=C\[C@H](O[C@@H]2O[C@H](C)[C@@H](O)[C@H](N)[C@@H]2O)C[C@@H]2O[C@](O)(C[C@@H](O)C[C@H]3O[C@@H]3/C=C/C(=O)O1)C[C@H](O)[C@H]2C(=O)O
inactive: Potency (CAOV3) | Potency (CASKI) | Potency (Es-2) | Potency (HeLa) | Potency (Hek293T) | Potency (JEG-3) | Potency (OV90) | Potency (PA-1) | Potency (SKOV3) | Potency (Tov-21-G) | Potency (Tov112D)

CC1=C2C3OC(=O)C(C)C3(O)CCC2(C)CCC1=O (stereo not given)
inactive: Potency (CAOV3) | Potency (CASKI) | Potency (Es-2) | Potency (HeLa) | Potency (Hek293T) | Potency (JEG-3) | Potency (OV90) | Potency (PA-1) | Potency (SKOV3) | Potency (Tov-21-G) | Potency (Tov112D)

CC(C)c1ccc(CC(=O)N2CCC[C@@H](c3cccc(OC(C)(C)C(=O)O)c3)C2)cc1
inactive: Potency (CAOV3) | Potency (CASKI) | Potency (Es-2) | Potency (HeLa) | Potency (Hek293T) | Potency (JEG-3) | Potency (OV90) | Potency (PA-1) | Potency (SKOV3) | Potency (Tov-21-G) | Potency (Tov112D)

O=c1ccn([C@@H]2O[C@H](CO)[C@@H](O)[C@H]2O)c(=O)[nH]1
inactive: Potency (CAOV3) | Potency (CASKI) | Potency (Es-2) | Potency (HeLa) | Potency (Hek293T) | Potency (JEG-3) | Potency (OV90) | Potency (PA-1) | Potency (SKOV3) | Potency (Tov-21-G) | Potency (Tov112D)

CC(=O)O[C@@H]1C[C@]2(C)[C@@]3(CCC4[C@@]5(C)CC[C@H](O[C@@H]6O[C@H](C(=O)O)[C@@H](O)[C@H](O[C@@H]7O[C@H](CO)[C@H](O)[C@H](O)[C@H]7O[C@@H]7O[C@@H](C)[C@H](O)[C@@H](O)[C@H]7O[C@@H]7OC[C@](O)(CO)[C@H]7O)[C@H]6O[C@@H]6O[C@H](CO)[C@H](O)[C@H](O)[C@H]6O)C(C)(C)C5CC[C@]42C)O[C@@H](O)[C@]12C3CC(C)(C)[C@@H](OC(=O)/C=C/c1ccc(O)c(O)c1)[C@@H]2OC(=O)/C=C/c1ccccc1 (stereo not given in full)
inactive: activity change, negative = cytotoxicity (CAOV3) 0.993% [at 6.55 µM] | activity change, negative = cytotoxicity (CASKI) 8% [at 6.55 µM] | activity change, negative = cytotoxicity (Es-2) -3.99% [at 6.55 µM] | activity change, negative = cytotoxicity (HeLa) 2.04% [at 6.55 µM] | activity change, negative = cytotoxicity (Hek293T) 0.066% [at 6.55 µM] | activity change, negative = cytotoxicity (JEG-3) -2.17% [at 6.55 µM] | activity change, negative = cytotoxicity (OV90) -7.75% [at 6.55 µM] | activity change, negative = cytotoxicity (PA-1) 24% [at 6.55 µM] | activity change, negative = cytotoxicity (SKOV3) 3.32% [at 6.55 µM] | activity change, negative = cytotoxicity (Tov-21-G) 17% [at 6.55 µM] | activity change, negative = cytotoxicity (Tov112D) 6.15% [at 6.55 µM]

OCCc1ccc(O[C@@H]2O[C@H](CO)[C@@H](O)[C@H](O)[C@H]2O)c(O)c1
inactive: Potency (CAOV3) | Potency (CASKI) | Potency (Es-2) | Potency (HeLa) | Potency (Hek293T) | Potency (JEG-3) | Potency (OV90) | Potency (PA-1) | Potency (SKOV3) | Potency (Tov-21-G) | Potency (Tov112D)

Cc1onc(-c2ccccc2)c1C(=O)N[C@@H]1C(=O)N2[C@@H]1SC(C)(C)[C@@H]2C(=O)O
inactive: Potency (CAOV3) | Potency (CASKI) | Potency (Es-2) | Potency (HeLa) | Potency (Hek293T) | Potency (JEG-3) | Potency (OV90) | Potency (PA-1) | Potency (SKOV3) | Potency (Tov-21-G) | Potency (Tov112D)

CC1(C)CC[C@]2(C(=O)O)CC[C@]3(C)C(=CCC4[C@@]5(C)C[C@@H](O)[C@H](O)C(C)(C)C5CC[C@]43C)[C@@H]2[C@@H]1O (stereo not given in full)
inactive: Potency (CAOV3) | Potency (CASKI) | Potency (Es-2) | Potency (HeLa) | Potency (Hek293T) | Potency (JEG-3) | Potency (OV90) | Potency (PA-1) | Potency (SKOV3) | Potency (Tov-21-G) | Potency (Tov112D)
